From PubChem BioAssay come the findings set out here.

Calls of active or inactive are those of the source.

The test system of the test is XIP peptide (Xip251-270) binding. The test can be described thus: XIP fragment 251-270 binding compounds – biochemical, small-molecule microarray, fluorescence 635/667 nm, 0.1 µg/mL protein, primary screen (AID 1182). To be noted: fluorescent protein binding, 635 nm, higher = more signal, called active from +8 up or from −8 down.
On to `CC=CC(O)C1C=CC2C(=O)N(c3ccccc3)C(=O)C2N1Nc1ccccc1F` (stereo not given), for which the composite z-score was 0.147 (inactive).
Then `O=C(NCC(F)(F)F)[C@@H]1c2ccccc2C(=O)N(Cc2cc(F)cc(C(F)(F)F)c2)[C@H]1c1ccc(CO)cc1`, with 0.0811 (inactive).
Then `O=C1O[C@@H](c2ccccc2)[C@@H](c2ccccc2)N2[C@@H](c3ccc(O)cc3)[C@]3(C(=O)Nc4ccc(C#CC5(O)CCCCCC5)cc43)[C@@H](C(=O)NC[C@H](O)c3ccccc3)[C@H]12`, with 0.0382 (inactive); and `COCCCNC(=O)[C@@]1(Sc2ccc(C)cc2)CC(=O)N(C2CCCCC2)[C@@H]1c1ccc(CO)cc1`, with -0.0795 (inactive).
Then `C=C(/C(=C/C[C@H](OC(=O)c1ccncc1)c1ccc(CO)o1)c1cc(C(=O)OC)ccc1OC)C(C)C`, with 0.0474 (inactive).
As to `NC(N)=NCCCn1cc(CNC(=O)[C@@H](N)Cc2ccccc2)nn1`, the composite z-score was 0.196 (inactive).
Take `COC(=O)[C@@]1(Cc2ccc(OC)cc2)[C@H]2c3cc(C(=O)N(C)C)n(Cc4ccc(Cl)c(C(F)(F)F)c4)c3C[C@H]2CN1C(=O)c1ccccc1`: the composite z-score is -0.0177 (inactive).
`C=CC[C@@]1(C(=O)N2CCOCC2)N=C(c2ccc(OCCCO)cc2)O[C@@H]1c1ccccc1CN=[N+]=[N-]`: the composite z-score was 0.74 (inactive).
Then `C[N+](C)(C)CCCCCCNC(=O)[C@H]1C[C@H]2C(=O)NCC(=O)N2[C@H]1c1ccc(O)cc1`, with 0.537 (inactive); and `C=C(/C(=C/C[C@H](OC(C)=O)c1ccccc1OCCO)c1cc(C(=O)OC)ccc1OC)C(C)C`, with -0.2 (inactive).
